We go through four compounds from PubChem BioAssay (Tox21).

Results filed as inconclusive are left out. Activity calls are given as the source filed them. Unless noted, calls come from the whole dose curve; as a rule, active = well fitted curve in the direction sought with a large enough effect in the repeat runs; inconclusive = weak or mixed curves; inactive = no such curve, though single readings can be large; an effect the other way counts as inactive or inconclusive.

For assay [1], the target named is Acetylcholinesterase (Homo sapiens) (UniProt P22303). Put plainly: Acetylcholinesterase (AChE) small molecule antagonists: enzyme-based qHTS assay (AID 1347397; calls by dose curve; note: nearly all actives have a fitted effect of over 55% in size). The following applies: Potency: AChE enzyme activity inhibition; outcome: AChE enzyme activity inhibition; series mostly up to 115 µM. An outline of the steps: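 Recombinant human AChE (50 mU/mL) preincubated with compound 30 min at room temperature; acetylthiocholine plus DTNB then added, and thiocholine formation read colorimetrically after 10 min at room temperature. DMSO served as vehicle control.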
Sequence of Acetylcholinesterase (Homo sapiens) (P22303 whole entry, looked up): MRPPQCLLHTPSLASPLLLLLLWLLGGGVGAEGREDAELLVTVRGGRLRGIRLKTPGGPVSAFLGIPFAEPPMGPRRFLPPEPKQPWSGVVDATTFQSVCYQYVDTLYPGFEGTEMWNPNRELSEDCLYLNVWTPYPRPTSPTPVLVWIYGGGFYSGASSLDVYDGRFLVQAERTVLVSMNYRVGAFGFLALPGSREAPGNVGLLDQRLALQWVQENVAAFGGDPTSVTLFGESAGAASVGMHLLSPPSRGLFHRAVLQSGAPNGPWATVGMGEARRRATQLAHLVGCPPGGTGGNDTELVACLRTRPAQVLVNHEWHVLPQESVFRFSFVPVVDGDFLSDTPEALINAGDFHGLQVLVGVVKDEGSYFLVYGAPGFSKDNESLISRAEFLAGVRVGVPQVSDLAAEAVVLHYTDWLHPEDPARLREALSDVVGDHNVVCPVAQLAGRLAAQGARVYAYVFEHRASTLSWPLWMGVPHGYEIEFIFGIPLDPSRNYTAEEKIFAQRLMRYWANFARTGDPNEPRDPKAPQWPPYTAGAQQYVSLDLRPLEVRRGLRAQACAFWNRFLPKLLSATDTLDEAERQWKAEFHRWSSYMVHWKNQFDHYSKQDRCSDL
In general terms: qHTS replaces the single test concentration by a dilution series.

The target is the same in assay [2]. The assay is described as follows: Acetylcholinesterase (AChE) small molecule antagonists: fluorescence cell-based qHTS assay (AID 1347398; calls by dose curve; note: nearly all actives have a fitted effect of over 50% in size). The following applies: SH-SY5Y cells; Potency: AChE activity; outcome: AChE activity; series mostly up to 115 µM. An outline of the steps: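 SH-SY5Y cells (2000/well), attached overnight, incubated with compound 30 min at 37 C. Acetylthiocholine plus Thiolite Green then added for 40 min at room temperature. Thiocholine fluorescence (Ex/Em 490/520 nm) reports cellular AChE activity.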

For assay [3] the target is unchanged. The assay is described as follows: Acetylcholinesterase (AChE) small molecule antagonists: enzyme-based qHTS assay with human liver microsomes (AID 1347399; calls by dose curve; note: nearly all actives have a fitted effect of over 60% in size). The following applies: Potency: qHTS inhibition; outcome: qHTS inhibition; series mostly up to 115 µM. The procedure, abridged: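 Recombinant human AChE (50 mU/mL in the enzyme mix) and human liver microsomes (0.25 mg/mL final) were preincubated with compound and NADPH (0.25 mg/mL final) for 30 min at 37 C. Acetylthiocholine/DTNB was then added; thiocholine was read colorimetrically after 10 min at room temperature.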

Assay [4] deals with Cytochrome P450 2C19 (Homo sapiens) (UniProt P33261). The assay is described as follows: Cytochrome P450 Family 2 Subfamily C Member 19 (CYP2C19) small molecule antagonists: luciferase reporter qHTS assay (AID 1671197). Note: nearly all actives have a fitted effect of over 65% in size. The following applies: P450-Glo CYP2C19 enzyme, luciferin luminescence, 1 h; series mostly up to 115 µM. An outline of the steps: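 Enzyme-substrate mix with proluciferin substrate (P450-Glo CYP2C19 system) preincubated with compounds 10 min at room temperature; NADPH regeneration solution added, 37C for 1 h; detection reagent stops reaction, luminescence read after 20 min. Ketoconazole positive control.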
Sequence of Cytochrome P450 2C19 (Homo sapiens) (P33261 whole entry, looked up): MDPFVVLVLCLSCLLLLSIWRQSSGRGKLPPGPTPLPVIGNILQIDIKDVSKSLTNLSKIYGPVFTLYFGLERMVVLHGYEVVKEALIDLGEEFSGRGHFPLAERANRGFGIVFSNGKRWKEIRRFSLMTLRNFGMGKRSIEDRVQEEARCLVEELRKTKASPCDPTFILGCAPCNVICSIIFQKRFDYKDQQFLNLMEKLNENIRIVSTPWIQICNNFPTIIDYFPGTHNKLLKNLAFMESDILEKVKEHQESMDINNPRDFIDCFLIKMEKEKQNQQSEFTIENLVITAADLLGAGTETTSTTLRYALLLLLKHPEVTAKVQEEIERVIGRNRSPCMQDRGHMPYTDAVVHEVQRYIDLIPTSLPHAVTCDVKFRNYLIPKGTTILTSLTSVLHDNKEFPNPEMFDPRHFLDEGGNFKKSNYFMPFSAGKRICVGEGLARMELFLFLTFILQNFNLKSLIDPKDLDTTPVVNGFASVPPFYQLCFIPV
For orientation: A reporter such as luciferase makes a cellular process visible.

In assay [5] the target is Cytochrome P450 2C9 (Homo sapiens) (UniProt P11712). The assay is described as follows: Cytochrome P450 Family 2 Subfamily C Member 9 (CYP2C9) small molecule antagonists: luciferase reporter qHTS assay (AID 1671198). Note: nearly all actives have a fitted effect of over 50% in size. The following applies: P450-Glo CYP2C9 enzyme assay, luciferin luminescence; series mostly up to 115 µM. An outline of the steps: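 P450-Glo proluciferin substrate with CYP2C9 enzyme; 10 min RT preincubation, then NADPH regeneration 1 h at 37C; luciferin detection reagent 20 min RT, luminescence in relative luminescence units.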
Sequence of Cytochrome P450 2C9 (Homo sapiens) (P11712 whole entry, looked up): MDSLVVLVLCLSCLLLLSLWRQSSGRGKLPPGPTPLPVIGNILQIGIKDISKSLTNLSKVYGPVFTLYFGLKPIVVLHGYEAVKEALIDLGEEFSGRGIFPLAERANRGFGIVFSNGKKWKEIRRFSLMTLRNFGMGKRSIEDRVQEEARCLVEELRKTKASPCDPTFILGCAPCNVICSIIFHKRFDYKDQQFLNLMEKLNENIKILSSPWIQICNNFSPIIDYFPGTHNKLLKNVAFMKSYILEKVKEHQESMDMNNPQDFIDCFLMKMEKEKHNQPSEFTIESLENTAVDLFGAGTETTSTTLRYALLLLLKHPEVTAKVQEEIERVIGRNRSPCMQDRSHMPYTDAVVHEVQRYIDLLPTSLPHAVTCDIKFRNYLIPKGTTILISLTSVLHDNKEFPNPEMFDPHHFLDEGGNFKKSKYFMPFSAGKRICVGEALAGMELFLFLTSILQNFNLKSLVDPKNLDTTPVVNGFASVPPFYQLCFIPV

Assay [6] concerns the target Voltage-gated inwardly rectifying potassium channel KCNH2 (Homo sapiens) (UniProt Q12809). The assay is described as follows: Human Ether-a-go-go-Related Gene (hERG) channel small molecule antagonists: fluorescence cell-based qHTS assay (AID 1671200).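 Note: hERG-expressing U2OS cells given a thallium stimulus after FluxOR II dye loading; nearly all actives have a fitted effect of over 50% in size.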 The following applies: hERG-U2OS cells, FluxOR thallium flux fluorescence; series mostly up to 76.8 µM. An outline of the steps: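 Kinetic two-minute fluorescence traces, sampled at 1 s, were collected following thallium stimulus of U2OS cells (1000 per well) that had been cultured overnight at 37 C and loaded with FluxOR II.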

Assay [7] concerns the target Cytochrome P450 3A4 (Homo sapiens) (UniProt P08684). The assay is described as follows: Cytochrome P450 Family 3 Subfamily A Member 4 (CYP3A4) small molecule antagonists: luciferase reporter qHTS assay (AID 1671201). Note: nearly all actives have a fitted effect of over 50% in size. The following applies: P450-Glo CYP3A4 enzyme, luciferin luminescence, 1 h; series mostly up to 115 µM. An outline of the steps: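 Proluciferin-to-luciferin conversion by CYP3A4, NADPH-regenerated, 1 h RT; luminescence read as RLU. Ketoconazole as control.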

The target in assay [8] is Cytochrome P450 1A2 (Homo sapiens) (UniProt P05177). Put plainly: Cytochrome P450 Family 1 Subfamily A Member 2 (CYP1A2) small molecule antagonists: luciferase reporter qHTS assay (AID 1671199). Note: nearly all actives have a fitted effect of over 50% in size. The following applies: P450-Glo CYP1A2 enzyme, luciferin luminescence, 1 h; series mostly up to 115 µM. The procedure, abridged:
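Human CYP1A2 activity measured with a P450-Glo proluciferin substrate; compounds in DMSO preincubated 10 min at room temperature with enzyme-substrate mix, then NADPH regeneration system added for 1 h. Luciferin detection reagent, 20 min, luminescence read.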

The target in assay [9] is Cytochrome P450 2D6 (Homo sapiens) (UniProt P10635). The assay is described as follows: Cytochrome P450 Family 2 Subfamily D Member 6 (CYP2D6) small molecule antagonists: luciferase reporter qHTS assay (AID 1671196). The following applies: P450-Glo CYP2D6 enzyme assay, luciferin luminescence, 1 h; series mostly up to 115 µM. An outline of the steps:
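CYP2D6 enzyme–substrate mix was held with compound for 10 min at room temperature, then NADPH regeneration solution was added and the reaction ran 1 h at room temperature. Luciferin product was detected by luminescence after 20 min with detection reagent.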

Sequence of Voltage-gated inwardly rectifying potassium channel KCNH2 (Homo sapiens) (Q12809 whole entry, looked up): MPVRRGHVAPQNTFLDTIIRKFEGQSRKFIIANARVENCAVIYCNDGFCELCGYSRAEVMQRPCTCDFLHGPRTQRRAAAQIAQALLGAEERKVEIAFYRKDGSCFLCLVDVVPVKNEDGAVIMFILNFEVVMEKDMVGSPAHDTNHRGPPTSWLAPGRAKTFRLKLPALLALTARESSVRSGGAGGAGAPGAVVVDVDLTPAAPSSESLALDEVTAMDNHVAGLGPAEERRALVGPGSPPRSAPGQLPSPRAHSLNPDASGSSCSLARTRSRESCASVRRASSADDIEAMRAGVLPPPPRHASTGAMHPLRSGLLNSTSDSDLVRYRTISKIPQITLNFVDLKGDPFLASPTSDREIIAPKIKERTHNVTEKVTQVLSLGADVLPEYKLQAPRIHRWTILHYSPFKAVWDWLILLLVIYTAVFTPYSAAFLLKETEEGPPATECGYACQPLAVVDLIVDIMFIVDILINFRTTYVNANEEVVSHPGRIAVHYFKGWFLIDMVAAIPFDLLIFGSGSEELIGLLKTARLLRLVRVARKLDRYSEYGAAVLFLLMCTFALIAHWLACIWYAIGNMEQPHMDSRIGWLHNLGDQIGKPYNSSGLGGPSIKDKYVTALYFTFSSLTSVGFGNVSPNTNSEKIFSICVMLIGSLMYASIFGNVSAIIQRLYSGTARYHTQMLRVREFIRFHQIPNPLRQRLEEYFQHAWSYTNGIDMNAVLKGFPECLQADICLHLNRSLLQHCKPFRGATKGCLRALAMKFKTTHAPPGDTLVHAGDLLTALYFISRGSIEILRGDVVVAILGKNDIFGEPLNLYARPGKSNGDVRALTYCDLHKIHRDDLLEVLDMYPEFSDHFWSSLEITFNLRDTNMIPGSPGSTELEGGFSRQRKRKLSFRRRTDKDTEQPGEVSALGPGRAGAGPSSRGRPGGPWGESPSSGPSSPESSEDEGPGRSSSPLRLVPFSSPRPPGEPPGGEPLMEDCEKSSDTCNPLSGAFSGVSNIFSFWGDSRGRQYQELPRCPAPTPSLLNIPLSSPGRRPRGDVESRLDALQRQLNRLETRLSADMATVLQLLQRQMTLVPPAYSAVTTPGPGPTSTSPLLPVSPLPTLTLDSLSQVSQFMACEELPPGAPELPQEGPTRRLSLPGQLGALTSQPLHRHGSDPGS
Sequence of Cytochrome P450 3A4 (Homo sapiens) (P08684 whole entry, looked up): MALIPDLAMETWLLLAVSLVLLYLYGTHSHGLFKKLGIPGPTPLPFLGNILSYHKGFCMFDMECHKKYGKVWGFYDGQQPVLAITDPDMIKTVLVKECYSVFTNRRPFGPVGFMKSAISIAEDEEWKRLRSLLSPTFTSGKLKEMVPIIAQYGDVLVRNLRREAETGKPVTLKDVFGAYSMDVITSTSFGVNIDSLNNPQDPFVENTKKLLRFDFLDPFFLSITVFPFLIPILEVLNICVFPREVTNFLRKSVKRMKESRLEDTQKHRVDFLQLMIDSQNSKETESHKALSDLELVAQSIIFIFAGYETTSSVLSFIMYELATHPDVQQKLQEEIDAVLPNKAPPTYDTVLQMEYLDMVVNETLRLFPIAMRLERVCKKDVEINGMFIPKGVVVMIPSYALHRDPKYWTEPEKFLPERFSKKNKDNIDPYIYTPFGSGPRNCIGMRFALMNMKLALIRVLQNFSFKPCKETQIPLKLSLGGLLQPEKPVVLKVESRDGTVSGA
Sequence of Cytochrome P450 1A2 (Homo sapiens) (P05177 whole entry, looked up): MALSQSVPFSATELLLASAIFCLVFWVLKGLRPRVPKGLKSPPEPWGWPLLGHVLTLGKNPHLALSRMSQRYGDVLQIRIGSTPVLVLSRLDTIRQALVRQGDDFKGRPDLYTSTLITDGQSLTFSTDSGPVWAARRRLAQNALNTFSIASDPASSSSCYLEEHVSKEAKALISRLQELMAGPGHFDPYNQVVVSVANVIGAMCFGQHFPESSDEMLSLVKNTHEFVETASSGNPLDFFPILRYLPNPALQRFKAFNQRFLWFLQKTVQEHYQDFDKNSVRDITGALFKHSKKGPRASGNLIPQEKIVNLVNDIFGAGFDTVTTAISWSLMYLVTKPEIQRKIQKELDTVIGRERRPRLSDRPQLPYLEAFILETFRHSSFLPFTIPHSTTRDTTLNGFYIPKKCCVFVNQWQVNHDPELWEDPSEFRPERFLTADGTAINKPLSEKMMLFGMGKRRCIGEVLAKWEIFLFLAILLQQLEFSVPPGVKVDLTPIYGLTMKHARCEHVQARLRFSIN
Sequence of Cytochrome P450 2D6 (Homo sapiens) (P10635 whole entry, looked up): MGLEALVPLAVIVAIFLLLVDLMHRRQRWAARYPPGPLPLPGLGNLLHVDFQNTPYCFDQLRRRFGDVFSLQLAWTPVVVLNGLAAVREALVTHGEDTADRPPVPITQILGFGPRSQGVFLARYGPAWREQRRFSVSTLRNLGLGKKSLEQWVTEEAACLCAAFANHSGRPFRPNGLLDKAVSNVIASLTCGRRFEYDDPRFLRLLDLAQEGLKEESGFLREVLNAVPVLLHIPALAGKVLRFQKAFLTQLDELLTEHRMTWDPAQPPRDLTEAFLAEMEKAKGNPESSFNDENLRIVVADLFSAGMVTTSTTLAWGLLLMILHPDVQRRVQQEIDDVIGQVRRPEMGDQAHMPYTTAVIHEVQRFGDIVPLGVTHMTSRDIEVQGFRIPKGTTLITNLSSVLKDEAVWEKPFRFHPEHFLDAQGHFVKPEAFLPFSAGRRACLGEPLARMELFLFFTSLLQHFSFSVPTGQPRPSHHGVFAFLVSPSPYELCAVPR

Regarding `O=C(O)C(Cl)Br` (centres undefined), the Potency entry in [1], in assay [2], in [3], in assay [4], in assay [5] and in assay [6] was “inactive” each time. For the same compound, in [7], the Potency entry was “inactive”.
For the compound `CC1NCCOC1c1ccccc1` (centres undefined), the Potency entry in assay [1], in assay [2], in [3], in assay [4], in assay [5] and in assay [8] was “inactive” each time. Further, the Potency result in assay [6] and in assay [7] was “inactive” in each case.
Consider `CCC(=O)c1ccc(Cl)cc1`, for which the Potency result in assay [1], in assay [2], in assay [3], in assay [4], in assay [5] and in assay [8] was “inactive” each time. The Potency result in assay [6] and in assay [7] was “inactive” throughout.
In the case of `O=c1[nH]c2ccccc2n1C1CCNCC1`, the Potency result in assay [1], in [2], in assay [3], in [6] and in [7] was “inactive” throughout. Also, in assay [9], the Potency is 30.9 µM (active).
